According to the supplement of paper PMC11732987, “Enantioselective OTUD7B fragment discovery through chemoproteomics screening and high-throughput optimisation” (Communications Chemistry, 2025):

Columns and labels:
Test in all cases: log2 ratio of Biotin-Ahx-Ub-VS probe labelling (fragment/DMSO); higher = less target engagement (more negative = stronger competition), active = hit call of the paper (q ≤ 0.05, log2 ratio ≤ -1)
Settings in all cases: compound concentration: 200 uM; treatment time: 3 h
USP34 = USP34 (UniProt Q70CQ2)
Sequence of USP34 (Q70CQ2 whole entry, the tested form may be a part): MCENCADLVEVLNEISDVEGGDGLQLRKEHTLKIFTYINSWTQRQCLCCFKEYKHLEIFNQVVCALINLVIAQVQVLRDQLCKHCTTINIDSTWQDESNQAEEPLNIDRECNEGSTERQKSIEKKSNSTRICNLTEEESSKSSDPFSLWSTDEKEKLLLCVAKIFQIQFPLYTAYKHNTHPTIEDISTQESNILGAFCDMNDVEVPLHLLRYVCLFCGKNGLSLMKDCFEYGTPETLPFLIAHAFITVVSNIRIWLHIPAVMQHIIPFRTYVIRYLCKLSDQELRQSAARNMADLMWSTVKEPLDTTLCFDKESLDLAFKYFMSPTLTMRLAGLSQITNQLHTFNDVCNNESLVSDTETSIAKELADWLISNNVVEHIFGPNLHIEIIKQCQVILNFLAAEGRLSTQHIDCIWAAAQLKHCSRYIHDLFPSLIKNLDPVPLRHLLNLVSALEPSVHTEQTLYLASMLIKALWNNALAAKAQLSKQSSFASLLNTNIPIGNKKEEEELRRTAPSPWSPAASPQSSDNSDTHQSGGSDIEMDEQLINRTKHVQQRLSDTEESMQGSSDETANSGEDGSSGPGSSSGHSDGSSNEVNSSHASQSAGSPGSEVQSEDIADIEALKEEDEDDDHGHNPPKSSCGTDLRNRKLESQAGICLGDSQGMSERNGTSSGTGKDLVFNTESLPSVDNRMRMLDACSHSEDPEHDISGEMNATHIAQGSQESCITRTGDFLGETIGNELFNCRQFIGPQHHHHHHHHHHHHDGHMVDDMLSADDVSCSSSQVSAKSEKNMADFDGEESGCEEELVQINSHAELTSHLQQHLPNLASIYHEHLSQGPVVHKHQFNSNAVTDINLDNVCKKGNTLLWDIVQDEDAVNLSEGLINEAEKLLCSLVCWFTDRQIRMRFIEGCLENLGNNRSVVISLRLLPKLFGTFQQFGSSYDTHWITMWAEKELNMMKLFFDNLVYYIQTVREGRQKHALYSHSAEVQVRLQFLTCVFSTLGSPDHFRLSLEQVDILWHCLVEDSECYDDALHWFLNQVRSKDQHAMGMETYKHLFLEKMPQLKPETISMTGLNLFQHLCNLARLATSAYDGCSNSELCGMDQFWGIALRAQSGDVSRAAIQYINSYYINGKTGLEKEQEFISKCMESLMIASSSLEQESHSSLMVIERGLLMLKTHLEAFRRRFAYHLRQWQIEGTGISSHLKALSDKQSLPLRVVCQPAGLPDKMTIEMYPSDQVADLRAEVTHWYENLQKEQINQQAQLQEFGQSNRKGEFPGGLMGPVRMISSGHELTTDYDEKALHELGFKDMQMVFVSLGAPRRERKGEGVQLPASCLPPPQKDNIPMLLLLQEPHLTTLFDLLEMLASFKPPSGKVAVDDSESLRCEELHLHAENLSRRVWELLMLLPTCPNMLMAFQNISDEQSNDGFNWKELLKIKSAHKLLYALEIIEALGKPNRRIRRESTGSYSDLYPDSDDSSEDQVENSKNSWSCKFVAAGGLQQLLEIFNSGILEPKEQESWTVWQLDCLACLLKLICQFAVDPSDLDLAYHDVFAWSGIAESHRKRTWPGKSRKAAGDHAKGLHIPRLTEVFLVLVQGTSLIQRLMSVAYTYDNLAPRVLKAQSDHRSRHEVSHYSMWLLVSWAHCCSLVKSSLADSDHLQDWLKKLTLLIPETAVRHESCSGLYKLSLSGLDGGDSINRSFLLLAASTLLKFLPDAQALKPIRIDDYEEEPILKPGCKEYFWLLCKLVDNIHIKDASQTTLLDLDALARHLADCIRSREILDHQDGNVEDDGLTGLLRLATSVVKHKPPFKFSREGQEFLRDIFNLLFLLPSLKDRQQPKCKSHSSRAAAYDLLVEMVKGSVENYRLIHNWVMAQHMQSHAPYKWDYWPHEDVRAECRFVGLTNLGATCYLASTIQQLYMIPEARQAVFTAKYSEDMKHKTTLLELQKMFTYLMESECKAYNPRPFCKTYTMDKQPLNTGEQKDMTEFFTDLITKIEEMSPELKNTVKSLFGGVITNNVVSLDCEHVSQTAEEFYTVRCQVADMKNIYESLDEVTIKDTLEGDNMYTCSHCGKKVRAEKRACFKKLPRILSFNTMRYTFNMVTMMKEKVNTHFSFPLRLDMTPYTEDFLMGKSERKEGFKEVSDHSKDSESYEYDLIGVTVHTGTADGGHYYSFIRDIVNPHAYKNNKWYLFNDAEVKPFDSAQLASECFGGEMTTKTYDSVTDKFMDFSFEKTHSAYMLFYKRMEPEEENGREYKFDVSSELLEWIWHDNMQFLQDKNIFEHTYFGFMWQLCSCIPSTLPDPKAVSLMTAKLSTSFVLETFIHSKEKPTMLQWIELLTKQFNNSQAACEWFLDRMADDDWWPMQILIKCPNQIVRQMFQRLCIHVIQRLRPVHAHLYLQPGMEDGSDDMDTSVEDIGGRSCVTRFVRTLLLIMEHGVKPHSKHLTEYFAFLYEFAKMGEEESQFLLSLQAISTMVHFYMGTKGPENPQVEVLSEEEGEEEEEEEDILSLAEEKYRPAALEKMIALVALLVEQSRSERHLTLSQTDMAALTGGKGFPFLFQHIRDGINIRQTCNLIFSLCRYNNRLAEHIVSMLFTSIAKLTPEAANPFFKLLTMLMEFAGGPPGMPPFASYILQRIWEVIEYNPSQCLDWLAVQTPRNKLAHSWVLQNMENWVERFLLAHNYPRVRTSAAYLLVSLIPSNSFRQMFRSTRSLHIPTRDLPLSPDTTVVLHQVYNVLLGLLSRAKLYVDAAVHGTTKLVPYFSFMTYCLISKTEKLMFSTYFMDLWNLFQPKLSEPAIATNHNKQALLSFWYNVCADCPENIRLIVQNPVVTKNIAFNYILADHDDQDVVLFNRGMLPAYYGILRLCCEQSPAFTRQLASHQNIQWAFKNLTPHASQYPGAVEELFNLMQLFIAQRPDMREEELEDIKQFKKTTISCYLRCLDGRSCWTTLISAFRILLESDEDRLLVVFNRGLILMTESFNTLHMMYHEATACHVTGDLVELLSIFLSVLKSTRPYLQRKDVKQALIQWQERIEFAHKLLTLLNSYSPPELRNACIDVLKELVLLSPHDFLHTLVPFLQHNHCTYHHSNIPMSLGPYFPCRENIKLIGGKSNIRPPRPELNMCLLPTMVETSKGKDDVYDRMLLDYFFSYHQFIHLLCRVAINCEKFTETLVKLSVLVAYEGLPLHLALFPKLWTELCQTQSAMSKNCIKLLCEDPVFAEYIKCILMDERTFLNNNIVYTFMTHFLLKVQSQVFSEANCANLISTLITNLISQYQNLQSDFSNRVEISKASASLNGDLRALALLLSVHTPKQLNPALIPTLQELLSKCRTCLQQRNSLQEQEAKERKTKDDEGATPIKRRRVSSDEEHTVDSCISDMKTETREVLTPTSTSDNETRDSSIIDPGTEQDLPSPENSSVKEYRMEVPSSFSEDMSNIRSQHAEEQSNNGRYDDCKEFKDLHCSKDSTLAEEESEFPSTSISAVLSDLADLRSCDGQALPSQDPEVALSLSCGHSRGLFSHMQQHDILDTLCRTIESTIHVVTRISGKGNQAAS
In short: (§1)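 HEK293T lysate in Tris/CHAPS/IGEPAL buffer with protease inhibitors (495 µg per sample) was given fragment at 200 µM or vehicle for 3 h, in triplicate. It then received Biotin-Ahx-Ub-VS at 0.5 µM final for 1 h. Labelled DUBs were NeutrAvidin-enriched, digested with LysC and trypsin, and run by diaPASEF LC-MS/MS. Values are average log2 fragment/vehicle ratios by unpaired t-test on global-median-normalised Spectronaut quantities of proteins with ≥2 unique peptides.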

USP36 = biological target: T1, USP36 (UniProt Q9P275)
T1 sequence (whole entry): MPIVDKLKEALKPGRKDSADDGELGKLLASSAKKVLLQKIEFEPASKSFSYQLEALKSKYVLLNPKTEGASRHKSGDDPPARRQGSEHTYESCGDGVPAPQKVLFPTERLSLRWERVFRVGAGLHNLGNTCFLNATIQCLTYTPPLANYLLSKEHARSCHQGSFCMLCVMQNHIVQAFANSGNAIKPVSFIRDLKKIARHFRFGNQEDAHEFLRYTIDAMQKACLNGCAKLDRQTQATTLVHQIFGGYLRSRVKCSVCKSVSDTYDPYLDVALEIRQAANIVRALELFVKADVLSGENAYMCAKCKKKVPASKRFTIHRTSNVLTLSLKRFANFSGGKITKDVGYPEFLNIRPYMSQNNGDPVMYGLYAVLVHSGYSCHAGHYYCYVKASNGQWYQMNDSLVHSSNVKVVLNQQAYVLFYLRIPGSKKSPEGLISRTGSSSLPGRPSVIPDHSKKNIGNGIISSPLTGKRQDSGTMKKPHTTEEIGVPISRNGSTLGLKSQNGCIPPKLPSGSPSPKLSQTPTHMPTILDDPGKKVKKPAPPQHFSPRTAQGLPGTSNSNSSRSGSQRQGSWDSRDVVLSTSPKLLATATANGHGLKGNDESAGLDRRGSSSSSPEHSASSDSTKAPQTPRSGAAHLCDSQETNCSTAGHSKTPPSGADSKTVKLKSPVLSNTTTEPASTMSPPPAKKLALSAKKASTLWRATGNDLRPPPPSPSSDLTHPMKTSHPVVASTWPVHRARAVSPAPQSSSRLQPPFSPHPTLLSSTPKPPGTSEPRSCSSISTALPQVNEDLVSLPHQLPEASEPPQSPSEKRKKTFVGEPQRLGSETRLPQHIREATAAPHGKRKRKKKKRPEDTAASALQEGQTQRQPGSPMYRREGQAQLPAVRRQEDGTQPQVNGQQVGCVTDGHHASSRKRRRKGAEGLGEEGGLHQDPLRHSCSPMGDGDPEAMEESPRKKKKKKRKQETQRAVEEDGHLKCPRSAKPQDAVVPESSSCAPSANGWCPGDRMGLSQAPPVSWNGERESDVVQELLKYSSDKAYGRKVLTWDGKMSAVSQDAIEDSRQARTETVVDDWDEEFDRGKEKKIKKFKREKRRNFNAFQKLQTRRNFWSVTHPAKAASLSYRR
In short: as §1

USP38 = biological target: T2, USP38 (UniProt Q8NB14)
T2 sequence (whole entry): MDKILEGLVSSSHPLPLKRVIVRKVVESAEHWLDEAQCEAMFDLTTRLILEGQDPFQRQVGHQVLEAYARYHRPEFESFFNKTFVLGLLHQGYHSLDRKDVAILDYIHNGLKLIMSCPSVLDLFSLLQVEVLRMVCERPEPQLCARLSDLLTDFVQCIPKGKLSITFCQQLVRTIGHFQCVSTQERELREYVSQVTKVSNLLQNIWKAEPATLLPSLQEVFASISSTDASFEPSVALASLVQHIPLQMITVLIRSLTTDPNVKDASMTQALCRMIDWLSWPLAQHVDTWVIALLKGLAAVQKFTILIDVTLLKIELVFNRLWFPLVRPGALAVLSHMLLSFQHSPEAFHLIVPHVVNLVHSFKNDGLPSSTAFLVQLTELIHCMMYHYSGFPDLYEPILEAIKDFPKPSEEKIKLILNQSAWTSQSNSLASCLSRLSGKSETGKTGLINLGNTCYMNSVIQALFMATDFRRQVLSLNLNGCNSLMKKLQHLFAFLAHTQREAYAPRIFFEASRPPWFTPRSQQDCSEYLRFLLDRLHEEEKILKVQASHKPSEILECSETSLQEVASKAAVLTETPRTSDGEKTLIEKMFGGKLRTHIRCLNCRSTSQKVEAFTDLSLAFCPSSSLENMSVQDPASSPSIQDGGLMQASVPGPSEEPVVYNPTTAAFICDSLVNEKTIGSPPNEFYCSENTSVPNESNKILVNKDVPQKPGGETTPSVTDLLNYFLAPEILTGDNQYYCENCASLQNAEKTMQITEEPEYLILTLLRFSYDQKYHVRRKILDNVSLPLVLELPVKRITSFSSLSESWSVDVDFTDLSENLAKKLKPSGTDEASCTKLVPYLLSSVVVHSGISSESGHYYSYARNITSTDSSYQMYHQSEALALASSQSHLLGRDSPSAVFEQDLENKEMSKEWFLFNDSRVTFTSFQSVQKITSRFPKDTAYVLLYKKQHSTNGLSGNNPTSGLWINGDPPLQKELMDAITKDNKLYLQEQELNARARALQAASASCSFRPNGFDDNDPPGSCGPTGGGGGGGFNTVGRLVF
In short: as §1

USP39 = biological target: T3, USP39 (UniProt Q53GS9)
T3 sequence (whole entry): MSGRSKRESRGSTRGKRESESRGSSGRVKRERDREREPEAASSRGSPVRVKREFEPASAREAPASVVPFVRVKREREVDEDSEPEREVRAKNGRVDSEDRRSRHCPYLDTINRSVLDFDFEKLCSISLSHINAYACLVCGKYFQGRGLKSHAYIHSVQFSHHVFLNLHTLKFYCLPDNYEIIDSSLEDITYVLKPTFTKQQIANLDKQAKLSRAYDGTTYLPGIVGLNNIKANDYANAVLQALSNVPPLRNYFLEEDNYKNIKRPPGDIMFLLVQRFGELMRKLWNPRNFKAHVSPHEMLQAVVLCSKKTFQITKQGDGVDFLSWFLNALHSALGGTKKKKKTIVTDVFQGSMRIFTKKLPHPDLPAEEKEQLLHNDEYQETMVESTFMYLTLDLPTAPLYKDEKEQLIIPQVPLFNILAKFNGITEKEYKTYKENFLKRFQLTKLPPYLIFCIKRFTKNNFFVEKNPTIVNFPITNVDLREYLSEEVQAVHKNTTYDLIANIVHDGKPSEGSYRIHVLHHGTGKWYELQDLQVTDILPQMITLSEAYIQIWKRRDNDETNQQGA
In short: as §1

USP4 = biological target: T4, USP4 (UniProt Q13107)
T4 sequence (whole entry): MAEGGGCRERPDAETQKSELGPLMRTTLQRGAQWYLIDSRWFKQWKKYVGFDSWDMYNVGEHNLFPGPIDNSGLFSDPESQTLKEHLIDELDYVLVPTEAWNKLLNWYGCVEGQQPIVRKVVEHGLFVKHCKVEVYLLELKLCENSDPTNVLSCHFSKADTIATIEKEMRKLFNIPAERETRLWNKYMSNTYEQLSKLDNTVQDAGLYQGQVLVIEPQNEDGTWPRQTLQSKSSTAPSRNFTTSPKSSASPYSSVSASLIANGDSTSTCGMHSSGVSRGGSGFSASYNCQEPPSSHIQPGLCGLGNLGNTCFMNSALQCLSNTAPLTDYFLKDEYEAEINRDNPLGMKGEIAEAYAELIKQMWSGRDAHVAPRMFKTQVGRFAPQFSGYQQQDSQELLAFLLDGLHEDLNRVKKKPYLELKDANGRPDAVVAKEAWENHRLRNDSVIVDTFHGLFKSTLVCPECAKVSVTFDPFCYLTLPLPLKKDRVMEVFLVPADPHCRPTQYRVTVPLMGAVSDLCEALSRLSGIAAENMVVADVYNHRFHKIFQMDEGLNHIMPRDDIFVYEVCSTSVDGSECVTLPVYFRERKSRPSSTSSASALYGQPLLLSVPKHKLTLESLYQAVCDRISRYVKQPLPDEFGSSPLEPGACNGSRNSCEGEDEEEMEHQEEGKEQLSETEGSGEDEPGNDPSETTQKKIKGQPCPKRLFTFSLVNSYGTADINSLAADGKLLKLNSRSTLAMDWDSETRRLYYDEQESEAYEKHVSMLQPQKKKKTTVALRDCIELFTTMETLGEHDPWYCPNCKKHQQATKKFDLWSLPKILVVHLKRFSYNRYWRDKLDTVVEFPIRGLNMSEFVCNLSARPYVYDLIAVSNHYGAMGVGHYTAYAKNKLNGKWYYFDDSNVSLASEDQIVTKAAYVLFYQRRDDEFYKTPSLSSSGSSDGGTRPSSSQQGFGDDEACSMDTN
In short: as §1

Measured: log2 ratio of Biotin-Ahx-Ub-VS probe labelling

COc1ccc(-c2csc(NC(=O)CCl)n2)cc1
inactive: USP34 -0.405 | USP36 -0.137 | USP38 -0.188 | USP39 0.0959 | USP4 -0.299
